# Cruzain Triton – inhibitors of Trypanosoma cruzi cruzain with detergent; P25779; purified cruzain, Z-FR-AMC fluorescence, 0.01% Triton; Potency, µM, for inactives: max response, negative = inhibition, hits mostly inhibitors; 0.43% of 200,000 active; AID 1478;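 note: plate controls were neutral wells for no effect and buffer without enzyme for full effect; nearly all actives have a fitted effect of over 40% in size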
# Target sequence (P25779 123-467 limits assumed): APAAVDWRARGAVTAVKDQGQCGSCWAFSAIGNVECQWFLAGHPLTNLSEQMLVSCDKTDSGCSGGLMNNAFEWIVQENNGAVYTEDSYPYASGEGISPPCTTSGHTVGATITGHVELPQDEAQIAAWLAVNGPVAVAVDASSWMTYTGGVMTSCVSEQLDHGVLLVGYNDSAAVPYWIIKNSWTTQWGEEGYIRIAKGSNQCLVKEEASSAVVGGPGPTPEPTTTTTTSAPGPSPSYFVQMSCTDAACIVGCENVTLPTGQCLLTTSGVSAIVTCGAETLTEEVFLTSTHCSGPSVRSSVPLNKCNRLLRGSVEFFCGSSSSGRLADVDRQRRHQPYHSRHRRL
#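 15 min RT preincubation of 1.5 nM cruzain with compound, then 2 uM Z-FR-AMC added; kinetic AMC fluorescence, 60 s delta. Triton X-100 0.01%, pH 5.5.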
# Cruzain noTriton – cruzain (T. cruzi) inhibition without detergent; P25779; purified cruzain, Z-FR-AMC fluorescence, no detergent; Potency, µM, for inactives: max response, negative = inhibition, usual class: inhibitors; 2.3% of 200,000 active; AID 1476;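 note: plate controls were enzyme without inhibitor for no effect and buffer without enzyme for full effect; nearly all actives have a fitted effect of over 40% in size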
#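 Purified cruzain at 1.5 nM, pre-incubated 15 min with compound at room temperature in 100 mM sodium acetate pH 5.5, 5 mM DTT, 0.00005% Triton X-100. Reaction started with 2 uM Z-FR-AMC; AMC fluorescence increase over 60 s gives rate.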
# Active calls of the source: *; ? = inconclusive. In the library only some 2.4% were active in any assay of this set; here they are far more common. Calls come from the whole dose curve; as a rule, active = well fitted curve in the direction sought with a large enough effect; inconclusive = small, poorly fitted or top-dose-only effect, or another doubt; inactive = no such curve, though single readings can be large; an effect the other way counts as inactive or inconclusive. Potency is the fitted concentration of half-maximal effect.
SMILES,Cruzain Triton,Cruzain noTriton
COC(=O)c1ccccc1NC(=O)CSc1nc(=O)cc(N)n1-c1ccccc1,25.1µM*,-1.2%
O=C(NNS(=O)(=O)c1ccccc1)c1cc2cc3ccccc3nc2s1,-7.4%,-6.6%
CCc1ccccc1NC(=O)N1CC(CC)Oc2ccc(Cl)cc21 (configuration not stated),-7.6%,-3.0%
N#Cc1c(NC(=O)CSc2nnc(-c3ccccc3O)n2-c2ccccc2)sc2c1CCCC2,3.3%,3.98µM*
Cc1ccc2nc(SC(Cc3cc(Cl)ccc3Cl)C(=O)O)[nH]c2c1 (configuration not stated),-3.3%,-7.3%
Cc1cccc(-n2c(N)cc(=O)nc2SCC(=O)Nc2nnc(C)s2)c1,?,25.1µM*
OC[C@@H]1[C@@H](c2ccc(Cl)cc2)C(c2cccc(Cl)c2)=NN1c1ccccc1,2.0%,25.1µM*
Cc1cccc(OCCOc2ccc(/C=N/NC(=O)Cc3nnc(N)s3)cc2)c1,3.3%,5.01µM*
COC(=O)c1ccc(Cl)cc1NC(=O)N1CC=C(c2c[nH]c3ccccc23)CC1,-11.0%,?
COc1ccc(-c2cccc(-c3cc(=O)oc4ccc(C(C)(C)C)cc34)c2)cc1,-0.3%,35.5µM*
CCOC(=O)c1cccc(NC(=O)c2cc3c(=O)n(Cc4ccccc4)ccc3nc2C)c1,-9.1%,?
Cc1ccccc1-c1nc(CN2CCC(C(=O)NCc3ccccc3Cl)CC2)c(C)o1,0.5%,-4.1%
O=C(/C=C/c1ccc(O)cc1)c1ccc(NC2=C(N3CCCCC3)C(=O)c3ccccc3C2=O)cc1,-5.9%,12.6µM*
CCOc1ccccc1NC(=O)Cn1c(=O)ccc2cc(S(=O)(=O)N3CCCC3)ccc21,-4.7%,0.8%
O=C(c1cc2sccc2n1Cc1ccccc1)N1CCCc2ccccc21,-3.3%,20µM*
Cc1ccc2ccc3cc(C(=O)Nc4ccc(C)c(F)c4)nc3c2[nH]1,8.91µM*,?
COc1ccc(C)cc1S(=O)(=O)Nc1ccc(F)cc1,-1.7%,-2.8%
O=[N+]([O-])c1ccc(N/N=C\c2ccccc2OCc2ccccc2)cc1,-3.4%,25.1µM*
Cc1ccc(-n2nnnc2SCC(=O)Nc2ccc3c(c2)OCCO3)cc1C,-5.0%,-4.7%
Cc1ccc2nc3c(cc(C(=O)NCc4cccnc4)c(=N)n3C(C)C)c(=O)n2c1,31.6µM*,?
O=C(Nc1ccc(F)cc1)N1CCN(c2ccccc2F)CC1,-2.2%,8.8%
Oc1ccc(Cl)cc1-c1cc(-c2ccccc2Cl)[nH]n1,-11.8%,?
COc1ccc(C(=O)N2CCC3(CC2)CN(c2ncccn2)C3)cc1,-1.5%,0.0%
O=C(CSc1nnc(COc2ccc(Cl)cc2)o1)N1CCN(c2ccccc2)CC1,-8.5%,-2.4%
CC(C)c1ccc(NC(=O)Cn2nnc(C(=O)NCc3cccs3)c2N)cc1,0.3%,-7.5%
SMILES,Cruzain Triton,Cruzain noTriton
COc1ccc(CN2C(=O)C(NC(=O)c3ccc(C)cc3)(C(F)(F)F)N=C2c2ccccc2)cc1 (configuration not stated),-6.3%,8.3%
O=C(O)CSCc1cccc2ccccc12,2.8%,-4.3%
Cc1ccc(Cl)cc1-n1nnc(-c2nsc(NC(=O)c3ccccc3Cl)n2)c1C,-4.9%,3.16µM*
Cc1csc(NC(=O)CSc2nnc(NC(=O)COc3ccc(Cl)cc3)s2)n1,-0.5%,5.01µM*
CNC(=O)[C@H]1O[C@@H](n2cnc3c(NCc4ccc(N)cc4)ncnc32)[C@H](O)[C@H]1O,2.1%,6.0%
CN(C)c1ccc(C(CNS(=O)(=O)c2ccc(F)cc2)c2c[nH]c3ccccc23)cc1 (configuration not stated),-9.5%,31.6µM*
COc1ccc(CCNC(=O)c2ccc3[nH]c(C)c(C)c3c2)cc1OC,-5.7%,-5.5%
CCCS(=O)(=O)c1c(S(=O)(=O)CCC)c2cc(CC)ccn2c1C(=O)c1ccc(Cl)cc1,-2.2%,-4.1%
Cc1nn(-c2ccccc2)c(/N=C/c2ccc(O)cc2)c1-c1ccccc1,-6.9%,5.3%
Cc1ccc(S(=O)Cc2nc(-c3ccc(C(=O)NC(C)c4ccccc4)cc3)oc2C)cc1 (configuration not stated),-1.0%,?
COCCCn1c(-c2ccco2)nc2ccccc2c1=O,-1.2%,4.0%
COc1ccc(-c2[nH]ncc2C(=O)NCc2cccc(F)c2)cc1,-1.5%,-1.2%
O=[N+]([O-])c1ccc(Cl)c(/C=N/NC(=S)Nc2ccccc2)c1,-7.7%,25.1µM*
O=S1(=O)CCN(Cc2cccc(Cl)c2)CC1,0.4%,-5.7%
COC(=O)c1cc(NC(=O)c2cccc(C(F)(F)F)c2)c(=O)oc1C/C=N/OCc1cccc(Cl)c1Cl,-28.1%,0.794µM*
COc1ccccc1/C=C/c1nc(C#N)c(N2CCN(c3ccccc3)CC2)o1,4.2%,13.1%
COc1ccc(-c2nnc3n2N=C(c2ccccc2)CS3)cc1OC,-6.7%,26.4%
CCCn1c(SCC(=O)c2cc(C)n(-c3ccc4c(c3)OCO4)c2C)n[nH]c1=O,-5.7%,?
FC(F)(F)c1cnc(Sc2nnc(-c3cccs3)n2CC2CCCO2)c(Cl)c1 (configuration not stated),1.4%,-9.6%
CCOc1cc(/C=C(/C#N)C(=O)Nc2ccc(O)cc2)cc(Br)c1O,-1.5%,-13.4%
Cc1cc(C(=O)CSc2nnc(-c3cccc(F)c3)n2N)c(C)n1Cc1ccc2c(c1)OCO2,-0.1%,20µM*
CCN(Cc1ccccc1)C(=O)Cn1ncc2c(=O)oc3ccc(C)cc3c21,-1.7%,9.6%
O=C(NCc1cccc(Cl)c1)C1CCCN(c2ncnc3onc(-c4ccc(F)cc4)c23)C1 (configuration not stated),-3.3%,-2.1%
COc1ccc(CCn2c(C)cc(C(=O)CSc3nnc(N)s3)c2C)cc1,-3.3%,?
COc1cc(OC)cc(C(=O)N/N=C/c2ccc(OC)c(COc3ccc(F)cc3)c2)c1,-5.9%,-23.4%
SMILES,Cruzain Triton,Cruzain noTriton
COc1ccc(/C=C/C(=O)Nc2ccc(OC)cc2[N+](=O)[O-])cc1,-1.6%,-6.8%
O=C(Cc1ccc(S(=O)(=O)N2CCCC2)s1)Nc1nc2c(s1)CCCC2,-16.6%,20µM*
Cc1c(Cl)cccc1NC(=O)CSc1ncccc1C(=O)Oc1ccccc1Cl,0.9%,-15.8%
CCOC(=O)N1CCN(C(=O)CN(c2cccc(Cl)c2)S(=O)(=O)c2ccccc2)CC1,-3.0%,?
Cc1ccc(Cc2c(C)nc3nc(SCC(=O)NC4CCC(C)CC4)nn3c2C)cc1 (configuration not stated),-0.4%,4.2%
Cc1cc(-c2ccccc2)nc2cc(C(=O)Nc3ccc(Cl)c(Cl)c3)nn12,-3.1%,4.4%
COC(=O)c1cccc(C23CC4(C2)[C@H](CN(Cc2ccc(-c5ccccc5)cc2)[C@@H]4c2ccccc2)C3c2ccccc2)c1 (some centres not stated),2.8%,12.6µM*
CCc1ccc(C2=CC(c3cccc(C)c3)n3c(nc4ccccc43)N2)cc1 (configuration not stated),-6.4%,?
CC1=C(c2ccc(C)c(C)c2)S(=O)(=O)N(Cc2ccc(C(=O)NCc3ccccc3F)cc2)C1=O,-3.1%,25.1µM*

# Screens (PubChem BioAssay)
